Data from PubChem BioAssay (NCATS).
Inconclusive results are not listed. Calls of active or inactive are those of the source. Unless noted, the call rests on the fitted dose curve.

Assays:
[1] = biological target: Lysosomal acid glucosylceramidase (Homo sapiens) (UniProt P04062); assay: Glucocerebrosidase-p2 (AID 348; in the data active means potency below about 10 µM; further: potency means the concentration at half of the fitted maximal effect); conditions: purified GBA, blue fluorogenic substrate, 40 min
Procedure, shortened: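 Normal human glucocerebrosidase (0.2 nM) with blue fluorogenic substrate (80 uM final) in citrate/phosphate pH 5.9 with 10mM sodium taurocholate, 0.01% tween-20; 40 min RT, NaOH/glycine stop; fluorescence Ex 365/Em 440; AC50 from a titration from 0.6 nM upwards.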

[2] = AP1 Signaling Pathway (AID 357; active means well fitted curve in either direction with a large enough effect, not every such curve was filed as active; further: on the % scale 0 is the no-effect control and ±100 the full control effect); conditions: ME-180 AP-1-bla reporter, EGF-induced, beta-lactamase ratio, 5 h; at 7.69 µM (top of the series) unless noted
Procedure, shortened: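 AP-1-bla ME-180 cells with beta-lactamase reporter under AP-1 response element, stimulated with EC50 EGF; compounds titrated, 5 hours at 37 degrees Celsius. CCF4 read at 460/530 nm ratio; positive and negative modulators judged by AC50.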

[3] = biological target: Cytochrome P450 1A2 (Homo sapiens) (UniProt P05177); assay: p450-cyp1a2 (AID 410); conditions: recombinant CYP1A2, luciferin-ME demethylation, luminescence; series mostly up to 57 µM; further: potency means the concentration at half of the fitted maximal effect;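 on activity change, negative = inhibition: -100% = full effect of reference inhibitor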
Procedure, shortened: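 O-Demethylation of luciferin 6' methyl ether by human CYP1A2 is monitored as luciferase luminescence. Substrate sits at Km (100uM); enzyme is 20nM. Values are scaled to 57 uM furafylline as maximal inhibition.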

[4] = Stat Signaling Pathway (AID 446; active means well fitted curve in either direction with a large enough effect, not every such curve was filed as active;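 further: ME-180 cervical cancer cells given 40 pM IL-6 alongside compound; SIE-controlled beta-lactamase reporter measured as 460/530 nm FRET emission ratio; on the % scale 0 is the no-effect control and ±100 the full control effect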); conditions: ME-180 SIE beta-lactamase reporter, IL-6 stimulated, 5 h; at 7.69 µM (top of the series) unless noted
Procedure, shortened: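 Overnight-plated ME-180 cells bearing a STAT Inducible Element beta-lactamase reporter; 5 h co-exposure to compound and 40 pM IL-6; values normalized to 300 pM IL-6 and 125 nM JAK inhibitor controls.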

[5] = biological target: Glucocorticoid receptor (Homo sapiens) (UniProt P04150); assay: GR-EFC Redistribution (AID 451); conditions: CHO-K1 GR-EFC translocation, beta-gal luminescence, 2 h; further: potency means the concentration at half of the fitted maximal effect
Procedure, shortened: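 Translocation of GR-ED fusion to nuclear EA restores b-gal, read by luminescence after 1 h room-temperature detection. Engineered CHO-K1 biosensor cells, 1,000/well, exposed 2 h at 37 C to titrations up to 46 uM final.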

[6] = biological target: Mitogen-activated protein kinase 10 (Mus musculus) (UniProt Q61831); assay: JNK3 AlphaScreen Assay (AID 530; active means well fitted curve in either direction with a large enough effect, not every such curve was filed as active;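 further: kinase came from lysate of stimulated human HepG2 cells; signal reports phosphorylation of biotinylated GST-cJun 1-79 at Ser73 with 10 µM ATP; on the % scale 0 is the no-effect control and ±100 the full control effect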); conditions: JNK3 lysate, c-Jun phosphorylation; series mostly up to 57.1 µM
Procedure, shortened: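 qHTS titrations with 15 min compound pre-incubation before adding ATP (10 uM final). Read-out: AlphaScreen of Ser73-phosphorylated biotin-GST-cJun using HepG2 lysate JNK3 activated by IL-1β and TNFα.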

[7] = biological target: 3',5'-cyclic-AMP phosphodiesterase 4B (Homo sapiens) (UniProt Q07343); assay: qHTS Assay for Inhibitors of PDE-IV (AID 607; active means well fitted activation curve with a large enough effect in the main read-out, with a control signal flat, not every such curve was filed as active; further: % of control where 0% means no effect); conditions: HEK293 ACTOne CNG channel cells, membrane potential fluorescence; series mostly up to 22.9 µM
Procedure, shortened: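 Live HEK293 cells with a modified cyclic nucleotide-gated (CNG) channel report intracellular cAMP via membrane-potential dye fluorescence (ex 535/em 590 nm). Endogenous PDE-IV was targeted. Compounds were tested at up to 22.9 uM final; RO 20-1724 100 uM served as control.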

[8] = biological target: Cytochrome P450 3A4 (Homo sapiens) (UniProt P08684); assay: qHTS Assay for Activators of Cytochrome P450 3A4 (AID 885; active means well fitted curve in the direction sought with a large enough effect; an effect the other way counts as inactive or inconclusive; further: nearly all actives have a fitted effect of over 65% in size; further: potency means the concentration at half of the fitted maximal effect); conditions: recombinant CYP3A4, Luciferin-PPXE luminescence, 60 min; series mostly up to 57.1 µM
Procedure, shortened: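 Using 20nM recombinant human CYP3A4 in potassium phosphate (200mM), substrate Luciferin-PPXE at 25uM, luminescent luciferin detection followed a 60-min RT NADPH reaction; data scaled to 57 uM ketoconazole.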

[9] = qHTS Assay for Lipid Storage Modulators (AID 1519); conditions: Drosophila S3 cells, BODIPY lipid droplet/cell ratio, laser cytometry, cells loaded with oleic acid; for activity change, negative = inhibition: at 57.5 µM (top of the series)
Procedure, shortened: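 Cells seeded at 5,000 per well were treated with compounds over a concentration series and loaded with oleic acid (400 uM, as added). Lipid droplet fluorescence (488 nm excitation, 500-530 nm channel) was read by laser-scanning cytometry and normalized to 20 uM Triacsin C.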

[10] = Primary qHTS for small molecule stabilizers of the endoplasmic reticulum resident proteome: Secreted ER Calcium Modulated Protein (SERCaMP) assay (AID 1508630; active means well fitted curve in the direction sought with a large enough effect; an effect the other way counts as inactive or inconclusive; further: on the % scale 0 is the no-effect control and ±100 the full control effect); conditions: SH-SY5Y GLuc-SERCaMP (Gaussia luciferase released on ER calcium loss) secretion, thapsigargin, luminescence; series mostly up to 38.4 µM
Procedure, shortened: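 The SH-SY5Y reporter protocol was run at 3 concentrations up to 38.3 uM (primary) or 11 concentrations (follow-up): 16 h compound, 100 nM thapsigargin for 4 h, then extracellular luciferase luminescence.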

[11] = biological target: Cytochrome P450 3A4 (Homo sapiens) (UniProt P08684); assay: qHTS Assay for Inhibitors and Substrates of Cytochrome P450 3A4 (AID 884; active means well fitted curve in the direction sought with a large enough effect; an effect the other way counts as inactive or inconclusive; further: nearly all actives have a fitted effect of over 50% in size; further: potency means the concentration at half of the fitted maximal effect); conditions: recombinant CYP3A4, Luciferin-PPXE luminescence; series mostly up to 57.1 µM
Procedure, shortened: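 Luminescent readout of luciferin produced by CYP3A4 (20 nM) dealkylation of Luciferin-PPXE, 25 uM (its KM). NADPH-driven reaction ran 60 min at RT after 10 min compound preincubation; data scaled to 57 uM ketoconazole as 100% inhibition.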

[12] = qHTS Assay for Identification of Small Molecule Agonists for Hypoxia Response Element Signaling Pathway (AID 914; active means well fitted activation curve with a large enough effect in the signal ratio, with a control signal flat, not every such curve was filed as active; the % refers to the signal ratio; further: % of control where 0% means no effect); conditions: ME-180 (cervical carcinoma) HRE-bla reporter, beta-lactamase ratio, CoCl2, 17 h; activation: stronger effect = higher value
Procedure, shortened: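 qHTS titration; ME-180 HRE-bla cells; EC50 CoCl2 co-treatment, 17 h at 37 degrees Celsius; CCF4 dye, ex 405nm, em 460nm and 530nm; %Activity from ratio; AC50.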

[13] = biological target: Cytochrome P450 2C9 (Homo sapiens) (UniProt P11712); assay: qHTS Assay for Inhibitors and Substrates of Cytochrome P450 2C9 (AID 883; active means well fitted curve in the direction sought with a large enough effect; an effect the other way counts as inactive or inconclusive; further: on the % scale 0 is the no-effect control and ±100 the full control effect; nearly all actives have a fitted effect of over 60% in size); conditions: recombinant CYP2C9, luciferin-H luminescence, 60 min; series mostly up to 57.1 µM
Procedure, shortened: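 Luminescent read-out of deoxyluciferin hydroxylation, normalized to 57uM sulphaphenazole (AC100). Reaction: 10nM enzyme, 100uM Luciferin-H (equal to KM), 25mM KPO4, 10 min compound preincubation, then 60 min with NADPH regeneration, both at 37C.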

[14] = biological target: Cytochrome P450 2D6 (Homo sapiens) (UniProt P10635); assay: qHTS Assay for Inhibitors and Substrates of Cytochrome P450 2D6 (AID 891; active means well fitted curve in the direction sought with a large enough effect; an effect the other way counts as inactive or inconclusive; further: potency means the concentration at half of the fitted maximal effect; nearly all actives have a fitted effect of over 60% in size); conditions: recombinant CYP2D6, luciferin-ME EGE luminescence; series mostly up to 57.1 µM
Procedure, shortened: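 Luminescent read-out of luciferin formed by 5 nM human CYP2D6 demethylating 30 uM Luciferin-ME EGE (Km level) over 60 min at room temperature after NADPH regeneration addition. Data normalized to full inhibition by 1.43 uM quinidine.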

[15] = measured here: cell count channel max response
[16] = measured here: lipid channel max response

Sequence of Cytochrome P450 3A4 (Homo sapiens) (P08684 whole entry, looked up): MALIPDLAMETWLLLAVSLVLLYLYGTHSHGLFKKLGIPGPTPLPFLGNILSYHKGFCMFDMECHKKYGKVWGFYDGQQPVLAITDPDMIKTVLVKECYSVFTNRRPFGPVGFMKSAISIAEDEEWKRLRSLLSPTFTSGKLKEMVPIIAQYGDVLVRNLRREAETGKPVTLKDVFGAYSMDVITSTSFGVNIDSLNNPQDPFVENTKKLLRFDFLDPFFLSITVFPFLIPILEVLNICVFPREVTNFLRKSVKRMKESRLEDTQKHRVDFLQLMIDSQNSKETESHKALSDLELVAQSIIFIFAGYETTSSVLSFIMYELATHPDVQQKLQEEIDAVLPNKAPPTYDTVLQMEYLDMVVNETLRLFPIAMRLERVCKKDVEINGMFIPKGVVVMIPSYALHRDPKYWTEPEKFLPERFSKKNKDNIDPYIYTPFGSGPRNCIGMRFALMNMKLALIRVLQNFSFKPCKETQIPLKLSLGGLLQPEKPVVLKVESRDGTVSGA
Sequence of Cytochrome P450 1A2 (Homo sapiens) (P05177 whole entry, looked up): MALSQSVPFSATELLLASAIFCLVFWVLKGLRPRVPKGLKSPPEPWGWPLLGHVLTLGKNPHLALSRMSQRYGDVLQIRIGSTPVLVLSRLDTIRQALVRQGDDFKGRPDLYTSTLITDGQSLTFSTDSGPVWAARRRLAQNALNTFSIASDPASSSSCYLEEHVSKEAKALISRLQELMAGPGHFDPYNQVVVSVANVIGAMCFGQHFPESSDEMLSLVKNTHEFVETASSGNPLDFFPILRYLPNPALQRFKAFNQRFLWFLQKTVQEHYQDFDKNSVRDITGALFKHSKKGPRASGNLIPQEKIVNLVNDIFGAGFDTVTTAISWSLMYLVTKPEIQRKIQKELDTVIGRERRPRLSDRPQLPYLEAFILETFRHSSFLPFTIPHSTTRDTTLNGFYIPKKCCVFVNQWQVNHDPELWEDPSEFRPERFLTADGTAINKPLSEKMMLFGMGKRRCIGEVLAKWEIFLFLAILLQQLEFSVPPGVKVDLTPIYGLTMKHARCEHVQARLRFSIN
Sequence of Lysosomal acid glucosylceramidase (Homo sapiens) (P04062 whole entry, looked up): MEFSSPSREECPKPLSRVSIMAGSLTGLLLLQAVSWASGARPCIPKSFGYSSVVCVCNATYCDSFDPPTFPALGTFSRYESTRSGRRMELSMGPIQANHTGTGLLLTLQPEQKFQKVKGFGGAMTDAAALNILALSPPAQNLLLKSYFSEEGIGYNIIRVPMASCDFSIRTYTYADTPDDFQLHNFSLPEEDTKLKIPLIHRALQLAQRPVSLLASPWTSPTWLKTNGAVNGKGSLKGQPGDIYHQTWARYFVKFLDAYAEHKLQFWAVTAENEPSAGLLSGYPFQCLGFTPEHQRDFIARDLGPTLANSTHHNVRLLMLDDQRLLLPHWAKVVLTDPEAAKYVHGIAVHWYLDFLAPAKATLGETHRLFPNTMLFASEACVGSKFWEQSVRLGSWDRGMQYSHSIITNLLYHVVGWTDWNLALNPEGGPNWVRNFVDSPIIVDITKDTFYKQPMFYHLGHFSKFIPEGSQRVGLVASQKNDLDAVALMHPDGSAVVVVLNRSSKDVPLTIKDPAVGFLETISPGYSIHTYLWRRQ
Sequence of 3',5'-cyclic-AMP phosphodiesterase 4B (Homo sapiens) (Q07343 whole entry, looked up): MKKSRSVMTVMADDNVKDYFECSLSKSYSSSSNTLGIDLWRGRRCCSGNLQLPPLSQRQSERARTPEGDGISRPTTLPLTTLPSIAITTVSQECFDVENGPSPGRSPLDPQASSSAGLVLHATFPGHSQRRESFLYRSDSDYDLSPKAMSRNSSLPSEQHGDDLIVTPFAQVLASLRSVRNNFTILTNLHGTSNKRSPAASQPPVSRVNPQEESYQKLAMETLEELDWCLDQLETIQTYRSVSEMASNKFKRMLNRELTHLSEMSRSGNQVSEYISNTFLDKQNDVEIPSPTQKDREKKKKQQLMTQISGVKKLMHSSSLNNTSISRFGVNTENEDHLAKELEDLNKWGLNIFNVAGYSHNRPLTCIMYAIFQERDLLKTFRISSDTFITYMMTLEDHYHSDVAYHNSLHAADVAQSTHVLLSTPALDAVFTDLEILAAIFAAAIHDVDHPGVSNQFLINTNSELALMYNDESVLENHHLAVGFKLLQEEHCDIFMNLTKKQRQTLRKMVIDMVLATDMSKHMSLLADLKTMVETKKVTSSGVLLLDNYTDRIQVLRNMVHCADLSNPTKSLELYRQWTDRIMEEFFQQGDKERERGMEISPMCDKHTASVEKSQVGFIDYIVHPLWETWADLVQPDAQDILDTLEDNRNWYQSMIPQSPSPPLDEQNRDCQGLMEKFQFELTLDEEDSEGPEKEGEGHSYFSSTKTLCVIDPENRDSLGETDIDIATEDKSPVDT
Sequence of Glucocorticoid receptor (Homo sapiens) (P04150 whole entry, looked up, the tested form may be a part): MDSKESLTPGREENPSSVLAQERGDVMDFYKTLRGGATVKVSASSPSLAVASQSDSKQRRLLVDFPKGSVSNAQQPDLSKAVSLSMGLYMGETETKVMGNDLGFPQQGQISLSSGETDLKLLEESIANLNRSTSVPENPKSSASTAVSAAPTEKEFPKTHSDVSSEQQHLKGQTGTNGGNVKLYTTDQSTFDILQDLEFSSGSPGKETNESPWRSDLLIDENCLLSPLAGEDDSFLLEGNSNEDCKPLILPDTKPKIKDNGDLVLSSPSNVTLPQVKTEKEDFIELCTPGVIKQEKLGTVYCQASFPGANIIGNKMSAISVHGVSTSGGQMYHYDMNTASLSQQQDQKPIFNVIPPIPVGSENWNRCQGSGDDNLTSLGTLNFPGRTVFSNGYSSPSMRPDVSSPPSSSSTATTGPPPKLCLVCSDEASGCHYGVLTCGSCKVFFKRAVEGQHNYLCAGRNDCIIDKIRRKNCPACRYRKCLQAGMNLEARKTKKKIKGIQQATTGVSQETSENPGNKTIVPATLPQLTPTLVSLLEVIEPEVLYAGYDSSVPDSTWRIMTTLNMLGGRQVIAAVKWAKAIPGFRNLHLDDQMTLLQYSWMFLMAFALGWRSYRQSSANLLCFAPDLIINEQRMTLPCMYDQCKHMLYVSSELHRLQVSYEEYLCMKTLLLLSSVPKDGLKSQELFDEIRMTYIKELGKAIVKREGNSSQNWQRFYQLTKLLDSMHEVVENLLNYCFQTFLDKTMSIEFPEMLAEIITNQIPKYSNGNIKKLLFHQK
Sequence of Cytochrome P450 2D6 (Homo sapiens) (P10635 whole entry, looked up): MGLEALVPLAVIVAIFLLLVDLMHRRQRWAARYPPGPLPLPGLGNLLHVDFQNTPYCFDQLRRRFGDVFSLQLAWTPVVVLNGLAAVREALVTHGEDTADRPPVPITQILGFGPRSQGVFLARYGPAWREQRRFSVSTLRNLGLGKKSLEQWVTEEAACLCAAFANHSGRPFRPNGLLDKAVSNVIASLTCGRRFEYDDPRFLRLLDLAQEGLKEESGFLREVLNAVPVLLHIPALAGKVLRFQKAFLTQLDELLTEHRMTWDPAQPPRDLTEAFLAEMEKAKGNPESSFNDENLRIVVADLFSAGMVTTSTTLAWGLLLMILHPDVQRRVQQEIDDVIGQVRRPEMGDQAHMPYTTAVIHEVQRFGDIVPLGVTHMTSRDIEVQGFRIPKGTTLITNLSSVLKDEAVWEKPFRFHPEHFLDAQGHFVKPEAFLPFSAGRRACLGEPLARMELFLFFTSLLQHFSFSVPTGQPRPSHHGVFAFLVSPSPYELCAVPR
Sequence of Cytochrome P450 2C9 (Homo sapiens) (P11712 whole entry, looked up): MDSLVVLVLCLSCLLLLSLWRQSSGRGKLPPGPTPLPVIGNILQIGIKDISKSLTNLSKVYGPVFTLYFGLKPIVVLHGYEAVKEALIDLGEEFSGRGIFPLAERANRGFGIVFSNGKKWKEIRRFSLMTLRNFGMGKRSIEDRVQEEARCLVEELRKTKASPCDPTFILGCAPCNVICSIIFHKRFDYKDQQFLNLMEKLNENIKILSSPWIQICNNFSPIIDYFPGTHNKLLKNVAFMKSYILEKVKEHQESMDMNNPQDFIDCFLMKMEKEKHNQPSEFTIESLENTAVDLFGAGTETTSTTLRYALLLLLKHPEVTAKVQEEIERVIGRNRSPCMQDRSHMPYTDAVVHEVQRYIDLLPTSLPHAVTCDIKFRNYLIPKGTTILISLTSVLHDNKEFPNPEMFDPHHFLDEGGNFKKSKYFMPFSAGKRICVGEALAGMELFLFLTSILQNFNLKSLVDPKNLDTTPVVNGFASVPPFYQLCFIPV

Row | SMILES | Potency [1] | activity change, negative = inhibition [2] | Potency [3] | activity, negative = inhibition [4] | Potency [5] | Potency [6] | Potency [7] | Potency [8] | activity change, negative = inhibition [9] | max response [9, 15] [%] | max response [9, 16] [%] | outcome [10] | Potency [11] | activation [12] | Potency [13] | Potency [14]
1 | CN1CCCC2(CCN(C(=O)c3cc(C(F)(F)F)cc(C(F)(F)F)c3)CC2)C1 | > 11.4 µM (inactive) | 5.94% (inactive) | inactive | 4.14% (inactive) | > 46 µM (inactive) | inactive | inactive | inactive | 3.25% (inactive) | 17.7 | 23.1 | inactive | – | – | – | –
2 | c1ccc(C(c2ccccc2)N2CCCC3(CCNCC3)C2)cc1 | > 11.4 µM (inactive) | -3.1% (inactive) | 7.94 µM (active) | 4.89% (inactive) | > 46 µM (inactive) | inactive | inactive | inactive | -1.73% (inactive) | -12.4 | -10.8 | inactive | 1.26 µM (active) | 19.3% (inactive) | – | –
3 | O=C(c1ccco1)N1CCC2(CCN(Cc3nccs3)CC2)CC1 | > 11.4 µM (inactive) | 5.22% (inactive) | inactive | 4.68% (inactive) | > 46 µM (inactive) | inactive | inactive | – | 1% (inactive) | 8.57 | 12.6 | inactive | inactive | -9.81% (inactive) | – | –
4 | COc1ccc(NC(=O)N2CCCC3(CCN(S(=O)(=O)c4ccccc4)CC3)C2)cc1 | > 11.4 µM (inactive) | -4.9% (inactive) | inactive | -19% (inactive) | > 46 µM (inactive) | inactive | inactive | inactive | 2.57% (inactive) | 6.07 | 10.9 | inactive | 7.94 µM (active) | – | – | –
5 | Cc1noc(C)c1C(=O)N1CCC2(CCN(Cc3ccccc3)CC2)CC1 | > 11.4 µM (inactive) | 6.02% (inactive) | inactive | 1% (inactive) | > 46 µM (inactive) | inactive | inactive | – | 0.801% (inactive) | 19.5 | 22 | inactive | – | -10.3% (inactive) | inactive | –
6 | O=C(c1csnn1)N1CCC2(CC1)CCN(c1ccncc1)CC2 | > 11.4 µM (inactive) | 0.494% (inactive) | inactive | 0.543% (inactive) | > 46 µM (inactive) | inactive | inactive | inactive | 1.35% (inactive) | 6.68 | 10 | inactive | – | – | – | –
7 | c1ccc(C(c2ccccc2)N2CC[C@@]3(CCCNC3)C2)cc1 | > 11.4 µM (inactive) | 0.329% (inactive) | inactive | 8.51% (inactive) | > 46 µM (inactive) | inactive | inactive | inactive | -9.5% (inactive) | 4.5 | -6.03 | inactive | 7.94 µM (active) | – | – | –
8 | O=C(c1ccco1)N1CCC2(CC1)CCN(C(c1ccccc1)c1ccccc1)CC2 | > 11.4 µM (inactive) | 0.867% (inactive) | inactive | -7.63% (inactive) | > 46 µM (inactive) | inactive | inactive | 12.6 µM (active) | 3.39% (inactive) | 7.88 | 15 | inactive | inactive | – | – | 5.01 µM (active)
9 | O=C(c1cc(C(F)(F)F)cc(C(F)(F)F)c1)N1CCC[C@@]2(CCN(c3ncccn3)C2)C1 | > 11.4 µM (inactive) | 8.42% (inactive) | inactive | -17.1% (inactive) | > 46 µM (inactive) | inactive | inactive | inactive | 4.69% (inactive) | 8.96 | 17.5 | inactive | – | – | – | –
10 | O=S(=O)(c1ccccc1)N1CCC2(CC1)CN(c1ccccn1)C2 | > 11.4 µM (inactive) | 16% (inactive) | inactive | -15% (inactive) | > 46 µM (inactive) | inactive | inactive | inactive | -4.43% (inactive) | -4.86 | -8.67 | inactive | – | – | – | –
11 | O=C(c1cccc(F)c1)N1CCC[C@@]2(CCN(c3ccccc3)C2)C1 | > 11.4 µM (inactive) | -6.87% (inactive) | inactive | -5.23% (inactive) | > 46 µM (inactive) | inactive | inactive | inactive | 4.17% (inactive) | 8.88 | 15.7 | inactive | 6.31 µM (active) | – | – | –
12 | COc1ccccc1CN1CCCC2(CCN(C(=O)c3ccncc3)CC2)C1 | > 11.4 µM (inactive) | -0.588% (inactive) | 20 µM (active) | 1.91% (inactive) | > 46 µM (inactive) | inactive | inactive | inactive | 1.58% (inactive) | 5.27 | 9.4 | inactive | 6.31 µM (active) | 3.13% (inactive) | – | 3.16 µM (active)
13 | N#Cc1cccc(NC(=O)N2CCC3(CC2)CCN(C(=O)c2cccc(F)c2)CC3)c1 | > 11.4 µM (inactive) | -11.8% (inactive) | inactive | -7.8% (inactive) | > 46 µM (inactive) | inactive | inactive | 7.94 µM (active) | 5.01% (inactive) | 6.66 | 13.2 | inactive | inactive | – | – | –
